# Test system: Human papillomavirus type 1a protein E7 (residues 44-93)
# Test: HPV1a E7 fragment binders on microarrays, primary screen, biochemical, small-molecule microarray, residues 44-93, 635 nm fluorescence (AID 1108);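 further: E7 fragment applied at 1 µg/mL in TBST for 1 h at 4 C; score combines spot fluorescence with its signal to noise ratio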
# Details: small-molecule microarray binding, fluorescence 635 nm; higher = more signal
row,Structure (SMILES),composite z-score
1,CC(C)CON=C1C[C@@H](O)[C@@H](O)[C@@H]2[C@@H]3C(=O)N(C[C@@H]4CCCO4)C(=O)[C@@H]3CC[C@H]12,0.595
2,CCN1C(=O)[C@H]2[C@H]3[C@H](O)[C@H](O)CC(=NO[C@@H]4O[C@H](CO)[C@@H](O)[C@H](O)[C@H]4O)[C@@H]3CC[C@H]2C1=O,-2.4
3,COc1ccc(-c2ccc3c(n2)CCCN3CC(O)CN2CCCc3nc(C)c(C)cc32)cc1 (stereo not given),1.02
4,CO[C@H]1O[C@H](CO)[C@@H](OC(=O)Nc2ccc3c(c2)OCO3)[C@H](OC(=O)Nc2ccccc2-c2ccccc2)[C@@H]1OC(=O)Nc1ccccc1-c1ccccc1,1.36
5,COC(=O)CC1OC1[C@H](C)[C@@H](OC)C(C)C (stereo not given in full),-0.792
6,CO[C@@H]1COC(=O)CC=C[C@@H](C)[C@@H]2C=C[C@H](O)[C@@H](COC(=O)[C@H](C)NC(=O)CC=C[C@H]1C)O2,-1.68
7,N#Cc1ccc(NN2C(C(O)c3cc(C(F)(F)F)cc(C(F)(F)F)c3)C=CC3C(=O)N(c4ccccc4)C(=O)C32)cc1 (stereo not given),1.39
8,CCOC(=O)NN=C1C[C@@H](O)[C@@H](O)[C@@H]2[C@@H]3C(=O)N(C[C@@H]4CCCO4)C(=O)[C@@H]3CC[C@@H]12,0.396
9,COCCOC(=O)N1C(=O)[C@@]2(c3cc(C#CC4(O)CCCCCC4)ccc31)[C@H](C(=O)N1CCN(c3ncccn3)CC1)[C@H]1C(=O)O[C@H](c3ccccc3)[C@H](c3ccccc3)N1[C@@H]2c1ccc(OCCO)cc1,1.01
10,C=CC[C@]1(C(=O)NCc2ccccc2)N=C(c2ccc(OCCCO)cc2)O[C@H]1c1ccccc1,1.46
11,COc1ccc(O[C@H]2C=C[C@@H](c3ccccc3)O[C@@H]2COC(=O)CCC(C)=NOC(C)CN2CCCCc3nc(C)c(C)cc32)cc1 (stereo not given in full),0.36
12,CO[C@@H]1COC(=O)CC=C[C@@H](C)[C@@H]2C=C[C@@H](O)[C@@H](COC(=O)CC=C[C@H]1C)O2,-0.438
13,CCOC(=O)[C@H](Cc1ccccc1)NC(=O)CCC1CC(OC(=O)NCCc2ccc(F)cc2)CC2(CCCC(COC(=O)NCC(c3ccccc3)c3ccccc3)O2)O1 (stereo not given in full),1.33
14,C[C@H]1CC[C@@H](C(=O)O)N[C@@H]1c1ccc(C#CCN(C)C)cc1,-1.64
15,O=C1NC(=O)C2C1C=CC(C(O)Cc1ccccc1)N2Nc1ccccn1 (stereo not given),0.555
16,CCOC(=O)CCN1C(=O)[C@H]2[C@H]3[C@H](O)[C@H](O)CC(=NOC[C@@H](O)COCc4ccco4)[C@@H]3CC[C@H]2C1=O,0.201
17,CC(C)(C)N1C(=O)[C@H]2[C@H]3[C@H](O)[C@H](O)CC(=NOCc4ccccc4)[C@@H]3CC[C@H]2C1=O,0.093
18,COC(=O)[C@@]1(Cc2ccccc2)[C@H]2c3cc(C(=O)N4CCCC4)n(Cc4ccccn4)c3C[C@H]2CN1C(=O)c1ccccc1,1.5
19,C[C@@H](c1ccccc1)N1C(=O)[C@H]2[C@H]3[C@H](O)[C@H](O)CC(=NOC[C@@H](O)COCc4ccco4)[C@@H]3CC[C@H]2C1=O,-0.856
20,COc1ccc(O[C@H]2C=C[C@@H](c3ccccc3)O[C@@H]2COC(=O)CCC(C)=NOCC[C@@H]2C=C[C@H](OC(C)=O)[C@@H](COC(C)=O)O2)cc1,-0.119
21,O=C1[C@H]2[C@H]3[C@H](O)[C@H](O)CC(=NOC[C@@H](O)COCc4ccco4)[C@H]3CC[C@H]2C(=O)N1c1cccc(Oc2ccccc2)c1,-0.496
22,COC(=O)CC=C[C@@H](C)[C@@H](C=NO[C@@H](C)c1cc(-c2c(C)cc(C)cc2C)no1)OC,-1.29
23,COc1ccc(COC(=O)NN=C2C[C@@H](O)[C@@H](O)[C@@H]3[C@@H]4C(=O)N(Cc5ccc6c(c5)OCO6)C(=O)[C@@H]4CC[C@@H]23)cc1,-0.743
24,C[C@@H]1CCC2C(=O)N(Cc3ccccc3)C[C@@H](O)CN2[C@H]1c1ccc(Br)cc1 (stereo not given in full),0.671

# Test system: not listed separately
# Test: modulators of HCV replicon luciferase signal, primary screen, HCV replication inhibitor project, Huh7 cells, luciferase reporter (AID 1109);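 further: huh7 hepatoma cells harbouring a luciferase neomycin HCV replicon reporter; luciferase luminescence as measure of HCV replicon replication; test concentration not given here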
# Details: 48 h, higher = more signal
row,Structure (SMILES),z-score
1,COC(=O)[C@H](C)NC(=O)CCC1CC(OC(=O)NCCc2ccc(F)cc2)CC2(CCCC(COC(=O)NCCc3ccc(Cl)cc3)O2)O1 (stereo not given in full),-0.0845
2,C=COC[C@H]1CN2[C@@H](CC[C@@H](C)[C@@H]2c2ccc(Br)cc2)C(=O)O1,0.924
3,CN1C(=O)C2C=CC(C(O)c3ccc(Br)cc3)N(N(c3ccccc3)c3ccccc3)C2C1=O (stereo not given),-1.01
4,COC(=O)[C@H](C)NC(=O)[C@@H](C)CO,-0.431
5,O=C1[C@H]2[C@H]3[C@H](O)[C@H](O)CC(=NOCc4ccccc4)[C@@H]3CC[C@H]2C(=O)N1Cc1ccccc1,0.427
6,CC(C)[C@@H](OCc1ccccc1)[C@H](C)C=NOC[C@@H](C)[C@H](OCc1ccccc1)C(C)C,-0.534
7,CCOC(=O)[C@H](Cc1ccccc1)NC(=O)CCC1CC(OC(=O)NCc2ccc3c(c2)OCO3)CC2(CCCC(COC(=O)NCC3CCCCC3)O2)O1 (stereo not given in full),-0.443
8,COC(=O)[C@@H]1CC[C@H](C)[C@@H](c2ccc(C)cc2)N1C(=O)c1ccc(C=NOC[C@@H](O)COCc2ccco2)cc1,-2.42
9,Cc1cc2c(nc1C)CCCN2CC(O)CN1CCN(C)CC1 (stereo not given),-0.162
10,C=C(CCCC)C(=O)CC[C@@H](OC(C)=O)c1cccc(OCCO)c1,-4.56
11,CCOC(=O)[C@H](Cc1ccccc1)NC(=O)CCC1CC(OC(=O)NCc2ccc3c(c2)OCO3)CC2(CCCC(COC(=O)NCC(c3ccccc3)c3ccccc3)O2)O1 (stereo not given in full),0.529
12,C#CCCCON=C1C[C@@H](O)[C@@H](O)[C@@H]2[C@@H]3C(=O)N(c4cccc(Oc5ccccc5)c4)C(=O)[C@@H]3CC[C@@H]12,-0.497
13,CC(C)CON=C1C[C@@H](O)[C@@H](O)[C@@H]2[C@@H]3C(=O)N(C[C@@H]4CCCO4)C(=O)[C@@H]3CC[C@H]12,0.392
14,CCN1C(=O)[C@H]2[C@H]3[C@H](O)[C@H](O)CC(=NO[C@@H]4O[C@H](CO)[C@@H](O)[C@H](O)[C@H]4O)[C@@H]3CC[C@H]2C1=O,0.26
15,COc1ccc(-c2ccc3c(n2)CCCN3CC(O)CN2CCCc3nc(C)c(C)cc32)cc1 (stereo not given),-0.578
16,CO[C@H]1O[C@H](CO)[C@@H](OC(=O)Nc2ccc3c(c2)OCO3)[C@H](OC(=O)Nc2ccccc2-c2ccccc2)[C@@H]1OC(=O)Nc1ccccc1-c1ccccc1,-2.26
17,COC(=O)CC1OC1[C@H](C)[C@@H](OC)C(C)C (stereo not given in full),-0.0397
18,CO[C@@H]1COC(=O)CC=C[C@@H](C)[C@@H]2C=C[C@H](O)[C@@H](COC(=O)[C@H](C)NC(=O)CC=C[C@H]1C)O2,-2.12

row,Structure (SMILES),z-score
1,N#Cc1ccc(NN2C(C(O)c3cc(C(F)(F)F)cc(C(F)(F)F)c3)C=CC3C(=O)N(c4ccccc4)C(=O)C32)cc1 (stereo not given),-1.99
2,CCOC(=O)NN=C1C[C@@H](O)[C@@H](O)[C@@H]2[C@@H]3C(=O)N(C[C@@H]4CCCO4)C(=O)[C@@H]3CC[C@@H]12,0.353
3,COCCOC(=O)N1C(=O)[C@@]2(c3cc(C#CC4(O)CCCCCC4)ccc31)[C@H](C(=O)N1CCN(c3ncccn3)CC1)[C@H]1C(=O)O[C@H](c3ccccc3)[C@H](c3ccccc3)N1[C@@H]2c1ccc(OCCO)cc1,-1.38
4,C=CC[C@]1(C(=O)NCc2ccccc2)N=C(c2ccc(OCCCO)cc2)O[C@H]1c1ccccc1,-2.41
5,COc1ccc(O[C@H]2C=C[C@@H](c3ccccc3)O[C@@H]2COC(=O)CCC(C)=NOC(C)CN2CCCCc3nc(C)c(C)cc32)cc1 (stereo not given in full),-0.239
6,CO[C@@H]1COC(=O)CC=C[C@@H](C)[C@@H]2C=C[C@@H](O)[C@@H](COC(=O)CC=C[C@H]1C)O2,0.464
7,CCOC(=O)[C@H](Cc1ccccc1)NC(=O)CCC1CC(OC(=O)NCCc2ccc(F)cc2)CC2(CCCC(COC(=O)NCC(c3ccccc3)c3ccccc3)O2)O1 (stereo not given in full),0.0395
8,C[C@H]1CC[C@@H](C(=O)O)N[C@@H]1c1ccc(C#CCN(C)C)cc1,0.848
9,O=C1NC(=O)C2C1C=CC(C(O)Cc1ccccc1)N2Nc1ccccn1 (stereo not given),-0.377
10,CCOC(=O)CCN1C(=O)[C@H]2[C@H]3[C@H](O)[C@H](O)CC(=NOC[C@@H](O)COCc4ccco4)[C@@H]3CC[C@H]2C1=O,0.395
11,CC(C)(C)N1C(=O)[C@H]2[C@H]3[C@H](O)[C@H](O)CC(=NOCc4ccccc4)[C@@H]3CC[C@H]2C1=O,0.656
12,COC(=O)[C@@]1(Cc2ccccc2)[C@H]2c3cc(C(=O)N4CCCC4)n(Cc4ccccn4)c3C[C@H]2CN1C(=O)c1ccccc1,-1.24
13,C[C@@H](c1ccccc1)N1C(=O)[C@H]2[C@H]3[C@H](O)[C@H](O)CC(=NOC[C@@H](O)COCc4ccco4)[C@@H]3CC[C@H]2C1=O,0.816
14,COc1ccc(O[C@H]2C=C[C@@H](c3ccccc3)O[C@@H]2COC(=O)CCC(C)=NOCC[C@@H]2C=C[C@H](OC(C)=O)[C@@H](COC(C)=O)O2)cc1,-1.1
15,O=C1[C@H]2[C@H]3[C@H](O)[C@H](O)CC(=NOC[C@@H](O)COCc4ccco4)[C@H]3CC[C@H]2C(=O)N1c1cccc(Oc2ccccc2)c1,0.126
16,COC(=O)CC=C[C@@H](C)[C@@H](C=NO[C@@H](C)c1cc(-c2c(C)cc(C)cc2C)no1)OC,-0.378
17,COc1ccc(COC(=O)NN=C2C[C@@H](O)[C@@H](O)[C@@H]3[C@@H]4C(=O)N(Cc5ccc6c(c5)OCO6)C(=O)[C@@H]4CC[C@@H]23)cc1,-0.404
18,C[C@@H]1CCC2C(=O)N(Cc3ccccc3)C[C@@H](O)CN2[C@H]1c1ccc(Br)cc1 (stereo not given in full),0.344
